# Laboratory results published in PubChem BioAssay.
# Activity calls are given as the source filed them. The rule behind the calls is not given here.
# Biological target: Pantothenate synthetase (Mycobacterium tuberculosis (strain ATCC 25618 / H37Rv)) (UniProt P9WIL5)
# Experiment: Coupled enzyme confirmation of inhibitors against recombinant Mtb PanC (AID 375);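 note: 0% = full reaction with vehicle and 100% = no enzyme background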
# Settings: coupled enzyme assay; at 10 µM, active compounds read high
# Chain of Pantothenate synthetase (Mycobacterium tuberculosis (strain ATCC 25618 / H37Rv)) (P9WIL5 whole entry, looked up): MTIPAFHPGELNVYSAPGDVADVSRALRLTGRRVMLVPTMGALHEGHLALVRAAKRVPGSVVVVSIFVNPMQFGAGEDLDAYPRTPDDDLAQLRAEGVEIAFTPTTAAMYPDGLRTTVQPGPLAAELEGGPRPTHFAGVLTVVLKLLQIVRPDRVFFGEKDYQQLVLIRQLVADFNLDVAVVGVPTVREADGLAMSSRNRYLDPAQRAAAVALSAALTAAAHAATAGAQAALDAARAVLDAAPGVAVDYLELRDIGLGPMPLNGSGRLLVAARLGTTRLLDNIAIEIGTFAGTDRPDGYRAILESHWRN
row,Structure (SMILES),inhibition
1,O=C(O)C(c1ccccc1)N1CCCC1 (stereo not given),0% (inactive)
2,O=C(NCC1CCCO1)c1ccccc1-c1nc(-c2ccc(Cl)cc2)no1 (stereo not given),1% (inactive)
3,c1cc(-c2nc3ccccc3o2)nc(-c2nc3ccccc3o2)c1,0% (inactive)
4,Cc1cc2c(c(=O)n1CCN(C)C)C(c1ccncc1)C(C#N)=C(N)O2 (stereo not given),0% (inactive)
5,O=C(C1CCCN1S(=O)(=O)c1cccc2cccnc12)N1CCn2c1nc1ccccc12 (stereo not given),6% (inactive)
6,Cc1nc(SCC(=O)N2CCC(C(N)=O)CC2)n[nH]1,0% (inactive)
7,C[C@@H]1C[C@H](O)c2cc(Cl)ccc2N1,8% (inactive)
8,O=c1c2cc(N3CCOCC3)ccc2[nH]c(=S)n1CCCN1CCCC1,13% (inactive)
9,Cn1c(-c2ccccc2)cnc1SCc1nc2ccccc2c(=O)[nH]1,7% (inactive)
10,CC(=O)[C@H]1CC[C@H]2[C@@H]3CCC4=CC(=O)CC[C@]4(C)[C@H]3[C@H](O)C[C@]12C,0% (inactive)
11,O=C(COc1ccccc1Cl)NCc1ccco1,3% (inactive)
12,CCN(CC)CCN1C(=O)C(=O)/C(=C(/O)c2ccc(OC(C)C)cc2)C1c1ccncc1 (stereo not given),5% (inactive)
13,O=C1CCCc2c1nn(-c1ccccc1)[n+]2[O-],0% (inactive)
14,CC(C)OC(=O)CSc1nnc(-c2ccc(C(C)(C)C)cc2)n1N,0% (inactive)
15,CCOCC(=O)Nc1nc2ccc(OC)cc2s1,0% (inactive)
16,CCN(CC)S(=O)(=O)c1ccc2c(c1)nc(SCn1nnc3ccccc3c1=O)n2CC,0% (inactive)
17,O=C(CSc1nc2ccsc2c(=O)n1NC(=O)c1ccccc1)Nc1nccs1,0% (inactive)
18,CCN1CCN(c2nc3c(c(=O)n(C)c(=O)n3C)n2Cc2cccc3ccccc23)CC1,0% (inactive)
19,COC(=O)CSc1nc2ncc(Cl)cc2[nH]1,1% (inactive)
20,Cc1oc2c(c1C(=O)NCc1ccccc1)CCCC2,0% (inactive)

row,Structure (SMILES),inhibition
1,CCCNC(=O)c1ccccc1NC(=O)CN(c1ccccc1OCC)S(C)(=O)=O,0% (inactive)
2,CCN(Cc1nc2ccccc2c(=O)[nH]1)Cc1nc2cc(OC)c(OC)cc2c(=O)[nH]1,0% (inactive)
3,CN(C)CCCOC(=O)CCc1ccccc1,0% (inactive)
4,CCC(=O)N[C@@H]1CC(C(C)(C)NC(=O)CC)CC=C1C (stereo not given in full),6% (inactive)
5,CCOc1cc(S(=O)(=O)NCc2ccc3c(c2)OCO3)ccc1F,2% (inactive)
6,Cc1cc(NC(=O)CCCN2C(=O)c3cccnc3C2=O)no1,0% (inactive)
7,COc1ccc(-c2nnc(SCC(=O)NC(=O)NCc3ccco3)o2)cc1,0% (inactive)
8,Cc1ccc2cc(C#N)c(N3CCCC3)nc2c1C,4% (inactive)
9,CCN1CCN(C(=O)c2cn(CCOC)c(=O)c3c2c2ccccc2n3C)CC1,1% (inactive)
10,CC(=O)c1cc2c(=O)c3cc(C)ccc3oc2nc1C,0% (inactive)
11,COc1ccccc1Nc1ccc(C(=O)NC2CCCCC2)cn1,0% (inactive)
12,CCOC(=O)N1CCN(C(=O)c2c(-c3ccccc3)noc2C)CC1,0% (inactive)
13,Cc1ccccc1-c1nc(Cc2ccccc2)no1,1% (inactive)
14,CCOC(=O)c1cc2sc(C)cc2n1CC(=O)NCc1ccc(F)cc1,2% (inactive)
15,COCCCNC(=O)c1ccc2c(c1)OCO2,1% (inactive)
16,Cc1cc(Nc2ccccc2N2CCOCC2)n2ncnc2n1,0% (inactive)
17,CCNC(=O)c1ccc(NS(=O)(=O)c2ccccc2)cc1,6% (inactive)
18,C=CCc1cccc2cc(C(=O)NCc3cccnc3)c(=O)oc12,1% (inactive)
19,Cc1nnc(SCC(=O)N2CCC(C(=O)Nc3nccs3)CC2)n1Cc1ccccc1,0% (inactive)
20,CC1(C)O[C@@H]2C[C@H]3[C@@H]4C[C@H](F)C5=CC(=O)CC[C@]5(C)[C@H]4[C@@H](O)C[C@]3(C)[C@]2(C(=O)CO)O1,7% (inactive)
